Test systems include NCI-H23 lung; NCI-H226 lung; NCI-H322M lung; HOP-62 NSCLC; NCI-H460 lung; HOP-92 NSCLC; NCI-H522 lung; A549/ATCC NSCLC; 786-0 renal; COLO 205 colon; DU-145 prostate; MALME-3M melanoma; MDA-MB-231 breast; RXF 393 renal; SF-268 CNS; SF-295 CNS; SF-539 CNS; UACC-257 melanoma; M14 melanoma.
What all share (test): NCI-60 one-dose screen, 48 h (100 = growth as untreated, 0 = no growth, -100 = all killed)
What all share (conditions): 10 µM unless noted

The structures appear in SMILES notation. About 83,000 compounds went through this panel and 20% of them were active in at least one assay; those are over-represented in the sample as a whole.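 In brief: 96-well plates, 48 h treatment, single concentration, percent growth endpoint.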 Values without a mark were called inactive. Activity calls are given as the source filed them. How the source made its calls: active means growth percent below 10; inactive means the rest.

Take `CCc1ccc(-c2cn3ccnc3c(-c3ccc4ncn(Cc5ccccc5)c4c3)n2)cc1`: the growth in the experiment on NCI-H23 lung was 77%; in the experiment with NCI-H226 lung, 98.5%; in the experiment on NCI-H322M lung, 99.1%; with HOP-62 NSCLC, 82.1%; in the experiment with NCI-H460 lung it was 58%; in the experiment on HOP-92 NSCLC it was 63.9%. The growth is 54.1% with NCI-H522 lung; 54.6% in the experiment on A549/ATCC NSCLC; 61.9% in the experiment on 786-0 renal; 65.8% in the experiment with COLO 205 colon; 80.9% in the experiment on DU-145 prostate; 115% with MALME-3M melanoma. Besides, the growth is 56.8% with MDA-MB-231 breast; 69.3% in the experiment with RXF 393 renal; 69.5% in the experiment with SF-268 CNS; 48.8% in the experiment with SF-295 CNS; 78.8% in the experiment on SF-539 CNS; 103% in the experiment with UACC-257 melanoma. Moreover, in the experiment on M14 melanoma, the growth was 63.6%.
As to `COc1ccc(C(=O)c2nc3ccccc3n2CC(=O)c2ccc(F)cc2)cc1`, the growth in the experiment with NCI-H23 lung was 88.4%; with NCI-H226 lung, 102%; in the experiment with NCI-H322M lung it was 99.8%; in the experiment on HOP-62 NSCLC, 91.4%; in the experiment on NCI-H460 lung, 108%; in the experiment with HOP-92 NSCLC, 95.5%. Also, the growth in the experiment on NCI-H522 lung is 35.6%; in the experiment with A549/ATCC NSCLC, 98.2%; in the experiment with 786-0 renal, 87.3%; with COLO 205 colon, 131%; in the experiment on DU-145 prostate it was 104%; in the experiment with MALME-3M melanoma it was 68.6%. In addition, the growth with MDA-MB-231 breast was 83%; in the experiment on RXF 393 renal, 89.1%; with SF-268 CNS, 100%; in the experiment with SF-295 CNS, 190%; in the experiment on SF-539 CNS it was 101%; in the experiment on UACC-257 melanoma it was 86%. Besides, in the experiment with M14 melanoma, the growth was 82.8%.
Turning to `Cn1c(N2NC(=O)C(N=Nc3ccc(S(N)(=O)=O)cc3)C2=O)nc(-c2ccco2)c(C#N)c1=O` (configuration not stated), the growth was 70% in the experiment on NCI-H23 lung; 94.9% with NCI-H226 lung; 107% with NCI-H322M lung; 96.4% in the experiment on HOP-62 NSCLC; 103% in the experiment with NCI-H460 lung; 32.3% in the experiment on HOP-92 NSCLC. In addition, the growth was -40.5% (active) in the experiment with NCI-H522 lung; 109% in the experiment on A549/ATCC NSCLC; 100% in the experiment with 786-0 renal; 77.1% in the experiment on COLO 205 colon; 95.7% with DU-145 prostate; 74.7% with MALME-3M melanoma. In addition, the growth with MDA-MB-231 breast is 93.8%; in the experiment with RXF 393 renal, -3.8% (active); in the experiment on SF-268 CNS, 98.8%; with SF-295 CNS it was 123%; in the experiment on SF-539 CNS, 96.7%; in the experiment with UACC-257 melanoma it was 88.7%. For the same compound, the growth with M14 melanoma is 91.9%.
For `O=C(/C(=C/c1ccc([N+](=O)[O-])cc1)SCc1ccc(F)cc1)c1ccc(F)cc1`, the growth is 74.8% in the experiment with NCI-H23 lung; 86.9% in the experiment on NCI-H226 lung; 85.9% in the experiment with NCI-H322M lung; 93.6% in the experiment with HOP-62 NSCLC; 90.7% in the experiment with NCI-H460 lung; 90.2% in the experiment on HOP-92 NSCLC. The growth with NCI-H522 lung is 52.2%; in the experiment on A549/ATCC NSCLC, 91.4%; in the experiment on 786-0 renal, 78.7%; with COLO 205 colon it was 94.7%; with DU-145 prostate, 94.6%; with MALME-3M melanoma it was 88.8%. The growth in the experiment with MDA-MB-231 breast was 76.1%; with RXF 393 renal it was 97%; in the experiment on SF-268 CNS, 80.8%; with SF-295 CNS, 93.2%; in the experiment with SF-539 CNS, 105%; with UACC-257 melanoma, 108%. Moreover, the growth in the experiment with M14 melanoma was 82.8%.
For `O=C1Nc2ccccc2/C1=C\c1c(-c2ccc(F)cc2)nc2ccccn12`, the growth in the experiment on NCI-H23 lung was 49.1%; in the experiment on NCI-H226 lung, 79.2%; in the experiment with NCI-H322M lung, 83%; in the experiment with HOP-62 NSCLC, 72.4%; in the experiment with NCI-H460 lung, 82.6%; in the experiment on HOP-92 NSCLC it was 79.3%. Further, the growth is 42.6% in the experiment on NCI-H522 lung; 89% in the experiment with A549/ATCC NSCLC; 82.1% with 786-0 renal; 76.6% in the experiment on COLO 205 colon; 94.5% with DU-145 prostate; 73.7% in the experiment on MALME-3M melanoma. In addition, the growth with MDA-MB-231 breast is 60.2%; in the experiment with RXF 393 renal, 67%; with SF-268 CNS, 77.7%; with SF-295 CNS it was 59.9%; in the experiment with SF-539 CNS, 78%; with UACC-257 melanoma it was 102%. In addition, the growth in the experiment with M14 melanoma was 53.2%.
With `O=C1Nc2cc(Cl)ccc2/C1=C\c1c(-c2ccc(F)cc2)nc2ccccn12`, the growth in the experiment with NCI-H23 lung was -20.4% (active); in the experiment on NCI-H226 lung, 7.11% (active); in the experiment with NCI-H322M lung, 39.5%; in the experiment with HOP-62 NSCLC it was 3.44% (active); in the experiment on NCI-H460 lung it was 0.0437% (active); in the experiment with HOP-92 NSCLC, 69.8%. Also, the growth was -51.5% (active) in the experiment with NCI-H522 lung; 33.5% in the experiment on A549/ATCC NSCLC; 7.55% (active) in the experiment with 786-0 renal; -33.1% (active) in the experiment on COLO 205 colon; -17.9% (active) in the experiment on DU-145 prostate; 41.4% in the experiment on MALME-3M melanoma. The growth in the experiment on MDA-MB-231 breast is 50.3%; in the experiment with RXF 393 renal it was -23.8% (active); in the experiment with SF-268 CNS, 20%; in the experiment on SF-295 CNS it was -58.2% (active); with SF-539 CNS it was -26.4% (active); in the experiment on UACC-257 melanoma, 68.7%. For the same compound, the growth in the experiment on M14 melanoma was -10.8% (active).
Turning to `CC(C)=CCC[C@](C)(O)[C@H]1CC[C@]2(C)[C@@H]1CC[C@@H]1[C@@]3(C)C/C(=C/c4ccccc4)C(=O)C(C)(C)[C@@H]3CC[C@]12C`, the growth with NCI-H23 lung is 84.7%; in the experiment with NCI-H226 lung, 93.7%; in the experiment with NCI-H322M lung, 93.7%; with HOP-62 NSCLC, 92.2%; in the experiment on NCI-H460 lung, 91.1%; in the experiment on HOP-92 NSCLC, 78.8%. Further, the growth with NCI-H522 lung was 77.9%; in the experiment with A549/ATCC NSCLC, 85.1%; in the experiment on 786-0 renal, 92.2%; in the experiment on COLO 205 colon, 99.9%; in the experiment with DU-145 prostate it was 85.3%; in the experiment with MALME-3M melanoma it was 78.6%. Also, the growth in the experiment on MDA-MB-231 breast is 85.5%; with RXF 393 renal it was 95.3%; in the experiment with SF-268 CNS it was 94.7%; in the experiment on SF-295 CNS, 109%; in the experiment with SF-539 CNS it was 90.4%; in the experiment with UACC-257 melanoma, 104%. Also, in the experiment on M14 melanoma, the growth is 96.5%.
Consider `COc1ccc(/C=C/c2nc(Nc3ccc(S(=O)(=O)NC(C)=O)cc3)c3ccccc3n2)cc1`, for which the growth is 85.9% in the experiment with NCI-H23 lung; 84% in the experiment on NCI-H226 lung; 38.6% with NCI-H322M lung; 81.2% with HOP-62 NSCLC; 64.7% with NCI-H460 lung; 67.8% in the experiment on HOP-92 NSCLC. Besides, the growth in the experiment on NCI-H522 lung was 76.3%; with A549/ATCC NSCLC it was 42%; with 786-0 renal it was 83.6%; in the experiment with COLO 205 colon it was 49.7%; in the experiment on DU-145 prostate, 69.5%; in the experiment with MALME-3M melanoma, 99.1%. In addition, the growth with MDA-MB-231 breast was 72.4%; with RXF 393 renal it was 103%; with SF-268 CNS it was 85.3%; in the experiment on SF-295 CNS, 81.2%; with SF-539 CNS, 97.3%; in the experiment with UACC-257 melanoma, 89.4%. For the same compound, the growth in the experiment with M14 melanoma is 45.5%.

The values are drawn from PubChem BioAssay (NCI).
